Assay outcomes (PubChem)
ELG1 DNA repair: inhibitors of ELG1-dependent DNA repair in HEK293T cells | HEK293T ELG1-luciferase reporter, luminescence, 16 h; DNA damage induced by 5-fluorouridine | Potency, µM (titrated, usually from 46.1 µM), most hits filed as inhibitors | 330,000 compounds, 2.3% hits; also: nearly all actives have a fitted effect of over 55% in size
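Overnight (16 hr) co-exposure of 2,000 cells/well to 5-fluorouridine and compound at 37 °C preceded detection. Luciferase was quantified via ONE-Glo luminescence; loss of signal denotes inhibition.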
KB-V1 cytotox: kills drug-selected multidrug resistant KB-V1 cells; KB-V1 MDR cells viability, CellTiter-Glo, 72 h; Potency, µM (doses to about 46.1 µM), usual class: cytotoxic; 400,000 compounds, 3.4% hits; AID 1347076; also: nearly all actives have a fitted effect of over 60% in size
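Readout: CellTiter-Glo luminescence, 10 min after addition. Cells: KB-V1 MDR subline, 72 h at 37 degrees C with compound. Analysis: corrected, normalized data fitted to concentration-effect curves.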
KB-3-1 tox: KB-3-1 parental cell cytotoxicity; KB-3-1 viability, CellTiter-Glo ATP luminescence, 72 h; AID 1347075; 400,000 compounds, 1.4% hits; Potency, µM (top dose mostly 46.1 µM), hits mostly cytotoxic; also: nearly all actives have a fitted effect of over 60% in size
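Using CellTiter-Glo luminescence, growth of non-resistant KB-3-1 adenocarcinoma cells is assessed 72 h after pin-tool compound addition at 37 °C. Normalized responses across the concentration series yield fitted curves.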
SW480 rereplic: induces DNA re-replication in SW480 colon adenocarcinoma cells; AID 624297; 340,000 compounds, 1.8% hits; SW480 DNA re-replication, Hoechst DNA content imaging, 48 h; Potency, µM (titrated, usually from 46.1 µM), actives largely listed as activators; also: nearly all actives have a fitted effect of over 55% in size
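Image-based read-out: total Hoechst fluorescence of nuclei (405 nm excitation, 500-530 nm emission), with hits raising the fraction of high-intensity nuclei. SW480 colon cells incubated 48 hr with compounds at 37 C.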
MCF10A rerep: inducers of DNA re-replication in MCF 10A breast cells; MCF 10A DNA re-replication, Hoechst nuclear intensity, 48 h; Potency, µM (titrated, usually from 46.1 µM), usual class: activators; 350,000 compounds, 2.9% hits; AID 624296; also: nearly all actives have a fitted effect of over 50% in size
Each line names hits and unclear results; the compound was inactive in the other large screens. Only some compounds are listed: those with a hit (about 8.1% of all), similar ones and a draw of the others. Calls follow the shape of the dose curve; as a rule, active = well fitted curve in the direction sought with a large enough effect; inconclusive = small, poorly fitted or top-dose-only effect, or another doubt; inactive = no such curve, though single readings can be large; an effect the other way counts as inactive or inconclusive.

c1ccc(Cc2cc[n+](Cc3ccccn3)cc2)cc1	KB-V1 cytotox inconclusive, KB-3-1 tox inconclusive
O=C(Nc1ccccc1)C1=C[C@@H](C2CCCCC2)C[C@@H](OCc2ccc(CO)cc2)O1	ELG1 DNA repair inconclusive, KB-3-1 tox inconclusive, SW480 rereplic inconclusive, MCF10A rerep 16µM
O=c1[nH][nH]c2c1[C@H](c1ccc(Cl)cc1)O[C@H](C1CCCCC1)C2	KB-V1 cytotox inconclusive (no result: ELG1 DNA repair, SW480 rereplic, MCF10A rerep)
CC(CC(=O)Nc1ccc2c(c1)c(=O)n(C)n2Cc1ccc(F)cc1)c1ccccc1 (stereo not given)	KB-3-1 tox inconclusive (no result: ELG1 DNA repair, SW480 rereplic, MCF10A rerep)
COc1ccc(Nc2ncc(C(=O)N3CCN(Cc4ccccc4)CC3)c3ccccc23)cc1	ELG1 DNA repair 16.4µM, MCF10A rerep inconclusive
COc1ccc(N2CCN(C(=O)Cc3csc(NC(=O)Nc4ccccc4OC)n3)CC2)cc1	ELG1 DNA repair 16µM, KB-V1 cytotox inconclusive
NC1=NC(c2ccc(Cl)cc2)C(C(=O)c2ccccc2)N1 (stereo not given)	ELG1 DNA repair inconclusive, KB-3-1 tox inconclusive, SW480 rereplic inconclusive, MCF10A rerep 5.8µM
Cc1c(C)c(C)c(C(=O)c2ccc(NC(=O)c3ccccc3C(=O)O)cc2)c(C)c1C	KB-V1 cytotox inconclusive
CC(=O)c1cnc2c(-c3ccccc3)cnn2c1C	ELG1 DNA repair inconclusive, KB-V1 cytotox 21µM, KB-3-1 tox inconclusive
CSc1ccc(Cl)c(C(=O)N2CCOc3ccccc32)c1	ELG1 DNA repair 9.2µM, SW480 rereplic inconclusive
CCOCCCn1c(SCC(=O)Nc2ccc(OC)cc2)nc2ccccc2c1=O	ELG1 DNA repair inconclusive
COCCCNC(=S)N1CCN(c2nc3ccccc3s2)CC1	KB-V1 cytotox 14.6µM, KB-3-1 tox inconclusive
COc1ccc(Br)cc1CN(C)CC(=O)Nc1cccc(S(=O)(=O)N2CCCC2)c1	ELG1 DNA repair inconclusive, KB-V1 cytotox inconclusive, SW480 rereplic inconclusive, MCF10A rerep inconclusive
O=C(c1ccc(N2CCN(C(=O)c3ccccc3Br)CC2)cc1)c1cccc(F)c1	ELG1 DNA repair inconclusive, KB-V1 cytotox 5.8µM, KB-3-1 tox inconclusive, MCF10A rerep inconclusive
Cc1ccc2oc3c(c(=O)c2c1)C(c1cccc(O)c1)N(Cc1ccccc1Cl)C3=O (stereo not given)	none (no result: ELG1 DNA repair, SW480 rereplic, MCF10A rerep)
COCC(=O)N1CCC(Oc2ccc(C(=O)NCc3cc(C)n(C)n3)cc2)CC1	none
Oc1ccc(C[C@H]2CNC(=S)N2C[C@H]2CCCN2C[C@H](Cc2ccccc2)N2C[C@H](Cc3ccc(O)cc3)N(CCc3ccccc3)C2=S)cc1	KB-3-1 tox inconclusive (no result: ELG1 DNA repair, SW480 rereplic, MCF10A rerep)
Cc1ccc(S(=O)(=O)Nc2ccccc2-c2ccccc2NS(=O)(=O)c2ccc(C)cc2)cc1	ELG1 DNA repair inconclusive, KB-V1 cytotox inconclusive, KB-3-1 tox inconclusive, MCF10A rerep inconclusive
Cc1ccc(-c2nn(-c3ccccc3)cc2NC(=O)CCl)cc1	ELG1 DNA repair inconclusive, KB-V1 cytotox inconclusive, KB-3-1 tox 8.2µM, SW480 rereplic 18µM, MCF10A rerep inconclusive
Cc1ccc(-c2[nH]ncc2CN2CCN(C(=O)c3cccs3)CC2)cc1C	ELG1 DNA repair 12µM
Cc1nc(SCC(=O)N2CCOCC2)c2c3c(sc2n1)CCC3	ELG1 DNA repair 21µM
COc1ccnc(N2CCN(c3cccc(C(F)(F)F)c3)CC2)c1C#N	SW480 rereplic inconclusive, MCF10A rerep 21µM
CCOc1cc(S(=O)(=O)NC2CC2)c(OCC)cc1-n1cnnn1	KB-V1 cytotox 15µM
Cc1nc(SCc2nc3c(F)cccc3[nH]2)c2oc3ccccc3c2n1	ELG1 DNA repair inconclusive, MCF10A rerep inconclusive
CN(C)c1cc[n+](CC(=O)Nc2ccc(Cl)cc2)cc1	ELG1 DNA repair inconclusive, KB-3-1 tox 3.7µM
COc1ccc(/C=C/C(=O)c2cc(F)ccc2OC(=O)c2ccccc2C)cc1OC	KB-3-1 tox inconclusive, SW480 rereplic 1.2µM, MCF10A rerep 1.2µM
CCn1c(=O)n(CC)c2cc(N3CCCC3)c(NC(=O)c3ccc(OC)c(Br)c3)cc21	ELG1 DNA repair 11.6µM, MCF10A rerep inconclusive
CCCn1c(SCC(=O)NC2CCCC2)nnc1C(C)C	ELG1 DNA repair inconclusive, SW480 rereplic 18µM
COc1ccccc1N1CCN(S(=O)(=O)CCNC(=O)CCc2ccccc2)CC1	KB-V1 cytotox inconclusive (no result: ELG1 DNA repair, SW480 rereplic, MCF10A rerep)
CCc1nc2oc3ccccc3c(=O)c2c(=O)n1CCOC	none
O=C(Nc1cccc(OCC(=O)N2CCOCC2)c1)c1cccc([N+](=O)[O-])c1	ELG1 DNA repair inconclusive
CC1CC1C(=O)Nc1nc(-c2ccc(Cl)s2)cs1 (stereo not given)	KB-V1 cytotox 13µM, KB-3-1 tox inconclusive
Cc1nc(SCCc2ccccc2)[nH]c(=O)c1C	ELG1 DNA repair inconclusive, KB-V1 cytotox 3.3µM, KB-3-1 tox 3.3µM, SW480 rereplic inconclusive
COc1ccc(-c2sc3cc4c(cc3c2-c2ccc(OCCN3CCCCC3)cc2)OCO4)cc1	MCF10A rerep inconclusive
O=C(NC(=S)Nc1cccc(Cl)c1N1CCCCC1)c1cccs1	KB-V1 cytotox inconclusive, KB-3-1 tox inconclusive, SW480 rereplic inconclusive, MCF10A rerep 3.26µM
CC(=O)n1cc([C@H]2C=C(C(=O)NCc3ccccc3)O[C@@H](OCc3ccc(CO)cc3)C2)c2ccccc21	ELG1 DNA repair inconclusive, MCF10A rerep 18µM
C=CCn1c(SCC(=O)c2cc(C)n(C(C)COC)c2C)nc2sc(C)c(C)c2c1=O (stereo not given)	ELG1 DNA repair inconclusive, KB-V1 cytotox 8.2µM, SW480 rereplic inconclusive, MCF10A rerep 18µM
COc1ccc(-c2csc(=NCCO)n2-c2ccccc2)cc1	ELG1 DNA repair inconclusive, KB-V1 cytotox inconclusive, KB-3-1 tox inconclusive, MCF10A rerep inconclusive
COc1ccc(-c2cc(-c3cccs3)nc(OC)c2C#N)cc1OC	ELG1 DNA repair 18.4µM, KB-V1 cytotox 4.61µM, KB-3-1 tox inconclusive, SW480 rereplic inconclusive, MCF10A rerep 6.51µM
Cn1c(=O)c2cc(S(=O)(=O)Nc3cc(C(=O)O)cc(C(=O)O)c3)ccc2n(C)c1=O	ELG1 DNA repair inconclusive
O=C(COc1ccccc1C(=O)NCc1ccccc1)Nc1ccc(Br)cc1	KB-3-1 tox inconclusive (no result: ELG1 DNA repair, SW480 rereplic, MCF10A rerep)
CCCCCc1c(CC)ncn1CCc1ccccc1OC	KB-V1 cytotox inconclusive, KB-3-1 tox 16µM (no result: ELG1 DNA repair, SW480 rereplic, MCF10A rerep)
O=C(O)COc1ccc(Br)cc1CP(=O)(c1ccccc1)c1ccccc1	SW480 rereplic inconclusive
Fc1ccc(-n2cc(-c3ccccc3)c3c(N4CCOCC4)ncnc32)cc1	ELG1 DNA repair 21µM, KB-V1 cytotox inconclusive, MCF10A rerep inconclusive
O=C(Nc1ccc2nc3n(c(=O)c2c1)CCCC3)c1cccc([N+](=O)[O-])c1	KB-V1 cytotox inconclusive
Cc1ccc(C)c(NC(=O)CN2C(=O)c3cccnc3Oc3ccc(C)cc32)c1	none (no result: ELG1 DNA repair, SW480 rereplic, MCF10A rerep)
CCNC(=O)N(CC)C[C@H]1N[C@@](C)(C(=O)OC)[C@H]2C(=O)N(Cc3ccccc3)C(=O)[C@@H]12	SW480 rereplic 0.231µM
Nc1nc2ccccc2n1/N=C/c1cccnc1	none (no result: ELG1 DNA repair)
COc1cc(C(=O)/C=C/c2cccnc2)c([N+](=O)[O-])cc1OC	ELG1 DNA repair inconclusive, KB-3-1 tox inconclusive, MCF10A rerep 23µM
CCC(C(=O)NC1CCCC1)N(Cc1ccc2c(c1)OCO2)C(=O)c1snc(C(N)=O)c1N (stereo not given)	ELG1 DNA repair inconclusive
O=C(Cc1cccc(NC(=O)C2CCN(S(=O)(=O)c3cccc([N+](=O)[O-])c3)CC2)c1)Nc1cccc(C(=O)N2CCCCC2)c1	MCF10A rerep inconclusive (no result: ELG1 DNA repair)
CC1(C(=O)NS(=O)(=O)Cc2cccc(Cl)c2)CCN1C(=O)CC1CCCC1 (stereo not given)	none (no result: ELG1 DNA repair, SW480 rereplic, MCF10A rerep)
